For 20 compounds, B-score results are on record in PubChem BioAssay AID488922 (Johns Hopkins Ion Channel Center, 2010).

The campaign covered roughly 310,000 compounds. About 3,800 (1.2%) were called active.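 How the source made its calls: active means ratio B-score over 3 SD below the library mean, with starting fluorescence within 5 SD of its mean; inactive means the rest, inconclusive results apart.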 Only a selection was taken, and actives are over-represented in it overall.

Potassium channel subfamily K member 9 (Homo sapiens), sequence (Q9NPC2 whole entry, looked up): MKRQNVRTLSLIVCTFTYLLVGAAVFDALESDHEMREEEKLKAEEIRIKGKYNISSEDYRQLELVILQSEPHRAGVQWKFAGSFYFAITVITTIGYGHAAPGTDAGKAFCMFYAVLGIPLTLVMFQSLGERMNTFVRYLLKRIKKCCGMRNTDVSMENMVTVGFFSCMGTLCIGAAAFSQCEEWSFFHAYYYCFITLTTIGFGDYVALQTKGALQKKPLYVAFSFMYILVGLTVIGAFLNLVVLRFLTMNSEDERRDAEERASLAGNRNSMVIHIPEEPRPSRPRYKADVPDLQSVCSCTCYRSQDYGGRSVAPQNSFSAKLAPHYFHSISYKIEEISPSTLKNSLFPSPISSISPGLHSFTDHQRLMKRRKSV

The experiment addresses Potassium channel subfamily K member 9 (Homo sapiens) (UniProt Q9NPC2). Kind of experiment: KCNK9 potassium channel inhibitors, primary screen, HEK293 cells, thallium flux (AID 488922).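 On B-score: negative B-score means less thallium flux so channel inhibition.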 The conditions noted are these: HEK293 KCNK9, FluxOR thallium flux fluorescence, at 10 µM; stronger effect = lower value.
As for `CCCCCCCCCCCCn1ccc(=N)cc1`, the B-score was -10.8 (active).

With `CCOC(=O)c1c(C)c(C(=O)N2CCC3(CC2)OCCO3)c(C)n1CC`, the B-score result is “inactive”.

Regarding `Cc1ccc(-c2nc3ccccc3c(=O)n2-c2ccc(Br)cn2)cc1`, the B-score result was “inactive”.

With `CCOP(=O)(OCC)C(NC(=O)c1ccc(OC)cc1)C(Cl)(Cl)Cl` (stereo not given), the B-score result is “inactive”.

Consider `CC(C)(C)c1ccc(CN2C(=O)CN=C(c3ccccc3)c3ccccc32)cc1`, for which the B-score was -12.7 (active).

`CCCCCCN=C(CC)c1c(O)n(CCCC)c(=O)[nH]c1=O`: the B-score was -12.7 (active).

`CC1=C2C(=O)C3C(CC=C4CC(OC5OC(O)C(O)C(O)C5CO)CCC43C)C2CCC12OC1CC(C)CNC1C2C` (stereo not given): the B-score result is “inactive”.

`COC(=O)C1=C(c2cc3ccccc3s2)C[C@@H]2CC[C@H]1N2C(=O)NC(C)C`: the B-score result was “inactive”.

`NC(=O)Nc1cccc(C(F)(F)F)c1`: the B-score result was “inactive”.

`CCC(=NCCCO)c1c(O)n(-c2ccc(OC)cc2)c(=O)[nH]c1=O`: the B-score entry was “inactive”.

As for `COc1cc(Cn2c(N)c(C(=O)NCc3ccco3)c3nc4ccccc4nc32)cc(OC)c1OC`, the B-score result is “inactive”.

`CCN1CCN(c2nc3c(c(=O)[nH]2)CCC3)CC1`: the B-score result was “inactive”.

Take `CCOC(=O)C1SC2(C(F)(F)C(F)F)CC1(O)c1c(c(OC)c3occc3c1OC)O2` (stereo not given): the B-score was -8.55 (active).

On to `CCN(CC)C(=O)Oc1ccc(NC(=O)N2CCOCC2)cc1`, for which the B-score entry is “inactive”.

In the case of `C=CCN1C(=O)NC(=O)/C(=C/c2ccc(OCC(=O)Nc3ccc(C)cc3)cc2)C1=O`, the B-score entry is “inactive”.

Turning to `CCCCn1c(O)c(C(CC)=NCc2ccco2)c(=O)[nH]c1=O`, the B-score entry was “inactive”.

Regarding `CCOP(=S)(OCC)C(O)CCCCCn1c(=O)c(F)cn(C2CCCO2)c1=O` (stereo not given), the B-score entry was “inactive”.

For the compound `O=C1CC(=O)N(Cc2ccccc2)C(=O)N1CCCCCCN1C(=O)CC(=O)N(Cc2ccccc2)C1=O`, the B-score result is “inactive”.

Regarding `CN(C)CC1CCCCC1OC(=O)c1ccc(Cl)c(Cl)c1` (stereo not given), the B-score entry is “inactive”.

`O=C(O)CCn1cc(C=C2C(=O)NC(=S)NC2=O)c(-c2cccc(Br)c2)n1`: the B-score entry is “inactive”.
